Measurements as given in PubChem BioAssay.
Values without a mark were called inactive. The rule behind the calls is not given here.

Molecular target: Pantothenate synthetase (Mycobacterium tuberculosis (strain ATCC 25618 / H37Rv)) (UniProt P9WIL5)
Assay: Coupled enzyme confirmation of inhibitors against recombinant Mtb PanC (AID 375);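 note: 0% = full reaction with vehicle and 100% = no enzyme background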
Conditions: coupled enzyme assay; at 10 µM, active compounds read high

Pantothenate synthetase (Mycobacterium tuberculosis (strain ATCC 25618 / H37Rv)), sequence (P9WIL5 whole entry, looked up): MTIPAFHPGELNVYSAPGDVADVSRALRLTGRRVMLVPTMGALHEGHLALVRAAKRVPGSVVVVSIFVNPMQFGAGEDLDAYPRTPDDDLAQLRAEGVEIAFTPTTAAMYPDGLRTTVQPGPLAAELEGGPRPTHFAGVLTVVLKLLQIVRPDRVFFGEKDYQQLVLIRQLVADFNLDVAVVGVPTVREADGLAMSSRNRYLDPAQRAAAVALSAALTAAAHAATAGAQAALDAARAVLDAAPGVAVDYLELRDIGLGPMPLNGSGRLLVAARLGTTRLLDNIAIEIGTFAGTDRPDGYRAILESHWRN

SMILES | inhibition [%]
CCOC(=O)C1CCN(C(C)=C2C(=O)c3ccccc3C2=O)CC1 | 2
CC(=O)c1cccc(NC(=O)NCc2ccccn2)c1 | 2
CN(C1CCS(=O)(=O)C1)S(=O)(=O)c1cccc2nsnc12 (stereo not given) | 2
O=C(CCNS(=O)(=O)c1cccs1)Nc1ccccc1F | 3
CCOc1nc(-c2ccncc2)nc2ccccc12 | 0
CN(C)C(=O)COc1ccc2cc(-c3ccccc3)c(=O)oc2c1 | 1
O=S(=O)(NCC1CCCO1)c1ccc(S(=O)(=O)N2CCc3ccccc3C2)cc1 (stereo not given) | 5
CCOc1ccc(N2C(N)=NC(N)=NC2(C)C)cc1 | 0
Cn1c2c(c(=O)n(C)c1=O)C(CC(=O)Nc1ccccc1)C(=O)N2 (stereo not given) | 7
CCc1[nH]nc2c1C(c1cccc(OC(=O)N3CCOCC3)c1)C(C#N)=C(N)O2 (stereo not given) | 1
CC(CCc1ccccc1)NCC(O)c1ccc(O)c(C(N)=O)c1 (stereo not given) | 2
CC(C)CCn1c(NCCc2ccccc2)nc2c1c(=O)n(C)c(=O)n2C | 0
C=CCSc1nnc(-c2cccnc2)o1 | 0
COCCNC(=O)c1ccc(CS(=O)(=O)c2ccc(OC)cc2)o1 | 0
COc1ccc(-c2nnc(SCC(=O)N3CCOCC3)o2)cc1OC | 0
CCOC(=O)c1c(NC(=O)CSc2nc3c(c(=O)n(C)c(=O)n3C)n2C(C)C)sc(C)c1C | 10
Cc1cc(OCC(=O)NCCO)cc(C)c1Cl | 3
O=C(NCc1cccnc1)c1cn(CCc2ccccc2)nn1 | 0
CN(C(=O)c1ccccn1)c1nnc(-c2ccncc2)s1 | 0
Cc1ccc(S(=O)(=O)NCCc2ccncc2)cc1 | 2

SMILES | inhibition [%]
COC(=O)c1ccc(CSc2nc3ccccc3c(=O)n2Cc2ccco2)o1 | 6
CCOC(=O)c1ccc(NC(=O)CSc2ncccn2)cc1 | 6
C#CCSc1nnc(-c2ccccc2)c(=O)[nH]1 | 0
COCC(C)NC(=O)CCS(=O)(=O)c1nc(-c2ccc(OC)cc2)cc(C(F)(F)F)n1 (stereo not given) | 0
CCC(C)OC(=O)C1=C(C)NC2=C(C(=O)C(C(=O)OC)C(C)C2)C1c1ccc(N(C)C)cc1 (stereo not given) | 0
CCCC(=O)Nc1c2c(nn1-c1ccc(OC)cc1)CS(=O)C2 (stereo not given) | 1
Cc1cc(=O)n2nc(N3CCC(C(=O)N4CCN(Cc5ccccc5)CC4)CC3)sc2n1 | 2
c1ccc(CN2CCN(c3ncnc4c3[nH]c3ccccc34)CC2)cc1 | 5
CCn1cc(C(=O)NCC2CCCO2)c(=O)c2cc(S(=O)(=O)N(C)C)ccc21 (stereo not given) | 0
Cc1cc2ncc(C(=O)Nc3ccccc3)c(C)n2n1 | 7
CCN1CCc2c(C#N)c(N3CCCCC3)nc(NCc3ccccc3)c2C1 | 0
Cc1nc(NC2=NCN(CCc3ccccc3)CN2)nc2c(C)cccc12 | 0
O=C(OCN1C(=O)c2ccccc2C1=O)c1ccc2c(=O)n3c(nc2c1)CCC3 | 0
Cc1ccc(C(=O)OCC(=O)c2ccc(Cl)s2)s1 | 4
c1ccc(CSCc2cn3ccsc3n2)cc1 | 0
CC(=O)c1cc(-c2ccc(F)cc2)n(CCC(=O)Nc2cc(C)[nH]n2)c1C | 4
Cc1cccc(-c2nc(CN3CCCC(C(=O)NC4CCCC4)C3)c(C)o2)c1 (stereo not given) | 0
Cc1nnc(C)n1/N=C/c1cccc(Oc2ccccc2)c1 | 1
FC(F)Oc1cccc2cccnc12 | 6
CN1C(=O)C(O)(CC(=O)c2ccc3c(c2)OCO3)c2ccccc21 (stereo not given) | 0
